Unmarked numbers belong to inactive results.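 How the source made its calls: active = MAPPIT score above the 99th percentile of random reference set scores in the same batch; inactive = at or below it.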
Experiments:
Assay in all cases: MAPPIT interaction score (arbitrary units); higher = stronger binary interaction signal, active = hit call of the paper
ATPCL = details: MAPPIT configuration: N-N
Procedure: (§1)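 MAPPIT in HEK293T cells: Drosophila bait and prey ORFs (from the FlyBi ORF collection) were co-transfected in quadruplicate, with two wells stimulated by erythropoietin. Interaction-dependent JAK-STAT activation was read out with a STAT-responsive firefly luciferase reporter. Positive calls use the 99th percentile of random reference set (RRS) scores within each batch […]. Batches Dvs01 and Dvs02 used the N-N configuration and Dvs04 the N-C configuration. Pairs come from FlyBi screens, CuraGen, DPiM, Finley Y2H, Lit-BM-16, Lit-BS-16 and RRS.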

Cka = details: MAPPIT configuration: N-N; pair source set: Curagen_low_conf
Procedure: as §1

CycK = details: MAPPIT configuration: N-N; pair source set: Finley_Y2H
Procedure: as §1

Dsp1 = details: pair source set: RRS
Procedure: as §1

Fkbp12 = details: MAPPIT configuration: N-N; pair source set: Lit-BS-16
Procedure: as §1

dod = details: MAPPIT configuration: N-N; pair source set: screen_1
Procedure: as §1

eIF4E3 = details: MAPPIT configuration: N-N; pair source set: Curagen_high_conf
Procedure: as §1

128up = details: MAPPIT configuration: N-N; pair source set: DPIM
Procedure: as §1

7B2 = details: MAPPIT configuration: N-N; pair source set: Finley_Y2H
Procedure: as §1

CG10591 = details: MAPPIT configuration: N-N; pair source set: Curagen_low_conf
Procedure: as §1

CSN7 = details: MAPPIT configuration: N-N; pair source set: Lit-BM-16
Procedure: as §1

PICK1 = details: MAPPIT configuration: N-N; pair source set: screen_1
Procedure: as §1

14-3-3epsilon = details: pair source set: Lit-BM-16
Procedure: as §1

CG5174 = details: MAPPIT configuration: N-N; pair source set: Curagen_low_conf
Procedure: as §1

LamC = details: MAPPIT configuration: N-N; pair source set: DPIM
Procedure: as §1

mon2 = details: MAPPIT configuration: N-N; pair source set: Curagen_low_conf
Procedure: as §1

par-1 = details: pair source set: Lit-BM-16
Procedure: as §1

sol = details: MAPPIT configuration: N-N; pair source set: Curagen_low_conf
Procedure: as §1

tral = details: MAPPIT configuration: N-N; pair source set: Lit-BS-16
Procedure: as §1

hpo = details: MAPPIT configuration: N-N; pair source set: Lit-BM-16
Procedure: as §1

sd = details: MAPPIT configuration: N-C; pair source set: Lit-BM-16
Procedure: as §1
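Further: HEK293T cells with Epo stimulation, STAT-responsive firefly luciferase reporter, fold induction versus unstimulated cells divided by the larger fold induction of two negative controls lacking either bait or prey.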

B1: PAN3 (protein)
chain: MCSTYGLLSFEFSDTAAMDPIFFSPTNGIPSESKLATYMNRQNVATPSGYGLNNGFSLLNLDSPLNKKSQVTPQSPEFIPTRLGSTPNFYAPYHNAPMQLSNGLNGVNGLTAAAAAAAAAAAAAAAAVPSSTSSASSASVTISKTANGGASMLALQKTASIASVTIAQQQPQHPQKQQQHPPSVGGGAVSAASAPIAISGAPPNPAAAPFVSSMSAQTPLKGRGAMMRQESPTAAMISGAGPGEKSPPHGMTPHGASPIPSALPTSVHQENVGGTIYFYPTANAQNSQPVVNSMVVDGTHPALHGVSAVAPMSAGVPAAMMYTGHVYPGPSSNVVTMQPKTLLESAFFMPDEMRAEVLARNEISNLIMDAAEAAQHALPLEVENYHALYPLEPPAQPLHAKLTFPATTYRATHNTTGYKYCLRRIHGFRLQSTKCMTLVEMWKKLQHTNVVQLREVFTTKAFGDNSLVLVYDYHPGSQTLLAKYFTPAPETNGYTDPFQGEARPFSHKSNMQRTSNGPLLPEATIWSIIMQLTAGLKAIHHAGLACKVLDPTKIIVTGKRVRFSSCCISDITQFDPNASNPLALVNMHQQDDLTALGRLVLALACRCLQSVQRDNVQSSIDMVTRNYSTDLRNFIVYLFTTNNRRSVTDLMPMIGARFYTQLDALQSKIDMQEDELAKEMENGRLYRILVKLNSINERPDFNLDCTWSETGDRYMLKLFRDYLFHSVTEDGRPWLDHAHIVQCLNKLDAGSIERVQLMSRDEQSVLIVSYAELKNCLENAFSELMSSAAN
With B1 the MAPPIT interaction score (ATPCL; pair source set: Curagen_high_conf) was 0.129, the MAPPIT interaction score (ATPCL; pair source set: Lit-BS-16) was 0.112 and the MAPPIT interaction score (Cka) was -0.663. The MAPPIT interaction score (CycK) was 3.73 (active), the MAPPIT interaction score (Dsp1; MAPPIT configuration: N-C) was 0.178 and the MAPPIT interaction score (Dsp1; MAPPIT configuration: N-N) was -0.667. The MAPPIT interaction score (Fkbp12) was 1.71, the MAPPIT interaction score (dod) was 2.85 (active) and the MAPPIT interaction score (eIF4E3) was 2.53 (active).

B2: mod (protein)
chain: MAQKKAVTVKGKKATNGEEKPLAKRVTKSTKVQEEETVVPQSPSKKSRKQPVKEVPQFSEEDESDVEEQNDEQPGDDSDFETEEAAGLIDDEAEEDEEYNSDDEEDDDDDELEPGEVSKSEGADEVDESDDDEEAPVEKPVSKKSEKANSEKSEENRGIPKVKVGKIPLGTPKNQIVFVTNLPNEYLHKDLVALFAKFGRLSALQRFTNLNGNKSVLIAFDTSTGAEAVLQAKPKALTLGDNVLSVSQPRNKEENNERTVVVGLIGPNITKDDLKTFFEKVAPVEAVTISSNRLMPRAFVRLASVDDIPKALKLHSTELFSRFITVRRISQESISRTSELTLVVENVGKHESYSSDALEKIFKKFGDVEEIDVVCSKAVLAFVTFKQSDAATKALAQLDGKTVNKFEWKLHRFERSTSGRAILVTNLTSDATEADLRKVFNDSGEIESIIMLGQKAVVKFKDDEGFCKSFLANESIVNNAPIFIEPNSLLKHRLLKKRLAIGQTRAPRKFQKDTKPNFGKKPFNKRPAQENGGKSFVKRARF
B2 was tested, and the MAPPIT interaction score (128up) was -0.0936.

B3: CSN4 (protein)
chain: MAANYGISTAALRSQLMGLINFTGTHKDQADKYRQLLKTVLTNTGQELIDGLRLFVEAIVNEHVSLVISRQILNDVGSELSKLPDDLSKMLSHFTLEKVNPRVISFEEQVAGIRFHLANIYERNQQWRDAATVLVGIPLETGQKQYSVECKLGTYLKIARLYLEDNDSVQAELFINRASLLQAETNSEELQVLYKVCYARVLDYRRKFIEAAQRYNELSYRKIVDQGERMTALKKALICTVLASAGQQRSRMLATLFKDERCQHLPAYGILEKMYLERIIRRSELQEFEALLQDHQKAATSDGSSILDRAVFEHNLLSASKLYNNITFEELGALLDIPAVKAEKIASQMITEGRMNGHIDQISAIVHFENRELLPQWDRQIQSLCYQVNSIIEKISVAEPDWMDNLN
For B3, the MAPPIT interaction score (7B2) was -0.195, the MAPPIT interaction score (CG10591) was 0.0604 and the MAPPIT interaction score (CSN7) was 4.26 (active). The MAPPIT interaction score (PICK1) was 2.03.

B4: 14-3-3zeta (protein)
chain: MSTVDKEELVQKAKLAEQSERYDDMAQAMKSVTETGVELSNEERNLLSVAYKNVVGARRSSWRVISSIEQKTEASARKQQLAREYRERVEKELREICYEVLGLLDKYLIPKASNPESKVFYLKMKGDYYRYLAEVATGDARNTVVDDSQTAYQDAFDISKGKMQPTHPIRLGLALNFSVFYYEILNSPDKACQLAKQAFDDAIAELDTLNEDSYKDSTLIMQLLRDNLTLWTSDTQGDEAEPQEGGDN
B4 was tested, and the MAPPIT interaction score (14-3-3epsilon; MAPPIT configuration: N-N) was 3.94 (active), the MAPPIT interaction score (CG5174) was 0.738 and the MAPPIT interaction score (LamC) was 0.222. For the same binder, the MAPPIT interaction score (mon2) was 0.305, the MAPPIT interaction score (par-1; MAPPIT configuration: N-C) was -0.258 and the MAPPIT interaction score (par-1; MAPPIT configuration: N-N) was -0.148. For the same binder, the MAPPIT interaction score (sol) was 1.59 and the MAPPIT interaction score (tral) was 0.0264.

B5: yki (protein)
chain: MLTTMSASSNTNSLIEKEIDDEDMLSPIKSNNLVVRVNQDTDDNLQALFDSVLNPGDAKRPLQLPLRMRKLPNSFFTPPAPSHSRANSADSTYDAGSQSSINIGNKASIVQQPDGQSPIAAIPQLQIQPSPQHSRLAIHHSRARSSPASLQQNYNVRARSDAAAANNPNANPSSQQQPAGPTFPENSAQEFPSGAPASSAIDLDAMNTCMSQDIPMSMQTVHKKQRSYDVISPIQLNRQLGALPPGWEQAKTNDGQIYYLNHTTKSTQWEDPRIQYRQQQQILMAERIKQNDVLQTTKQTTTSTIANNLGPLPDGWEQAVTESGDLYFINHIDRTTSWNDPRMQSGLSVLDCPDNLVSSLQIEDNLCSNLFNDAQAIVNPPSSHKPDDLEWYKIN
Binder B5 has an MAPPIT interaction score (14-3-3epsilon; MAPPIT configuration: N-C) of 2.04, an MAPPIT interaction score (14-3-3epsilon; MAPPIT configuration: N-N) of 2.25 and an MAPPIT interaction score (hpo) of 0.208. For the same binder, the MAPPIT interaction score (sd) was 0.32.

Reference: the supplement of paper PMC10105736
